Several values for one entry are separate records, joined by “and”; a condition that tells them apart may be missing. Equal entries are not always repeated. Inconclusive results are not listed. Entries that show only a call come without a potency. Some compounds were tested as several samples or in several runs, with calls that do not always agree. Activity calls are given as the source filed them. The call rests on the fitted dose curve.
Key:
[1] = molecular target: Acetylcholinesterase (Homo sapiens) (UniProt P22303); assay: Acetylcholinesterase (AChE) small molecule antagonists: colormetric cell-based qHTS assay (AID 1347395); further: nearly all actives have a fitted effect of over 30% in size; further: potency means the concentration at half of the fitted maximal effect
Chain of Acetylcholinesterase (Homo sapiens) (P22303 whole entry, looked up): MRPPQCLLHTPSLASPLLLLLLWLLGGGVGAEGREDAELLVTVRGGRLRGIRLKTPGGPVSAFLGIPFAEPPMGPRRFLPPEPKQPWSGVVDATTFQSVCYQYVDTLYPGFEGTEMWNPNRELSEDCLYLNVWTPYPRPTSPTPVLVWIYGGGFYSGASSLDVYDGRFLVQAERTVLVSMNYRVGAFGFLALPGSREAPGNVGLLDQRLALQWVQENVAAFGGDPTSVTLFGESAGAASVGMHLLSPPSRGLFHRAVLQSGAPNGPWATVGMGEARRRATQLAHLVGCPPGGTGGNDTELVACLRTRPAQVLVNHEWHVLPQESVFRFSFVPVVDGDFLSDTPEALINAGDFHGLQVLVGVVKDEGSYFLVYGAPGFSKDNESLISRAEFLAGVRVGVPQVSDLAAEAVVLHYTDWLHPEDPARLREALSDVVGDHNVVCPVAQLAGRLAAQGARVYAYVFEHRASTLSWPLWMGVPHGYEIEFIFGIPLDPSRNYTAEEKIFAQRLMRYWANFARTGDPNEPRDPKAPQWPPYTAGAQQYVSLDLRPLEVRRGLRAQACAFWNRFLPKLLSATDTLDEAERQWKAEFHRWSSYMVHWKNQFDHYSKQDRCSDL
Outline: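 SH-SY5Y cells, plated overnight at 37 C, were exposed to compounds for 30 min at 37 C and 5% CO2. Acetylthiocholine plus DTNB was then added, and thiocholine from endogenous AChE was quantified colorimetrically after 90 min at 37 C.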

[2] = molecular target: Acetylcholinesterase (Homo sapiens) (UniProt P22303); assay: Acetylcholinesterase (AChE) small molecule antagonists: enzyme-based qHTS assay (AID 1347397); conditions: Potency: AChE enzyme activity inhibition; outcome: AChE enzyme activity inhibition; further: nearly all actives have a fitted effect of over 55% in size; further: potency means the concentration at half of the fitted maximal effect
Outline: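 Human recombinant acetylcholinesterase; substrate acetylthiocholine; thiocholine quantified with DTNB (colorimetric). Compound preincubation 30 min RT; reaction 10 min RT.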

[3] = molecular target: Acetylcholinesterase (Homo sapiens) (UniProt P22303); assay: Acetylcholinesterase (AChE) small molecule antagonists: fluorescence cell-based qHTS assay (AID 1347398); conditions: Potency: AChE activity; outcome: AChE activity; further: nearly all actives have a fitted effect of over 50% in size; further: potency means the concentration at half of the fitted maximal effect
Outline: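 Thiocholine generated from acetylthiocholine by SH-SY5Y cell AChE is detected with Thiolite Green (Ex/Em 490/520 nm) after 40 min at room temperature, following 30 min compound pretreatment at 37 C.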

[4] = molecular target: Acetylcholinesterase (Homo sapiens) (UniProt P22303); assay: Acetylcholinesterase (AChE) small molecule antagonists: enzyme-based qHTS assay with human liver microsomes (AID 1347399); conditions: Potency: qHTS inhibition; outcome: qHTS inhibition; further: nearly all actives have a fitted effect of over 60% in size
Outline: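 Recombinant human AChE (50 mU/mL in the enzyme mix) and human liver microsomes (0.25 mg/mL final) were preincubated with compound and NADPH (0.25 mg/mL final) for 30 min at 37 C. Acetylthiocholine/DTNB was then added; thiocholine was read colorimetrically after 10 min at room temperature.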

Row | Structure (SMILES) | Potency [1] | Potency [2] | Potency [3] | Potency [4] | activity, negative = inhibition [1] | activity change, negative = inhibition [2] | activity change, negative = inhibition [3] | activity change, negative = inhibition [4]
1 | COc1ccccc1OCC(O)COC(N)=O (stereo not given) | inactive | inactive | inactive | inactive |  |  |  | 
2 | O=[N+]([O-])c1ccc2nc[nH]c2c1 | inactive | inactive | inactive | inactive |  |  |  | 
3 | CCC(Cc1c(I)cc(I)c(N)c1I)C(=O)O (stereo not given) | inactive | inactive | inactive | inactive |  |  |  | 
4 | CCCCC/C=C/CC(=O)OC | inactive | inactive | inactive | inactive |  |  |  | 
5 | CC(C)C(=O)OCCOc1ccccc1 | inactive | inactive | inactive | inactive |  |  |  | 
6 | OCCc1ccccn1 | inactive | inactive | inactive | inactive |  |  |  | 
7 | Nc1nc2ccccc2[nH]1 | inactive | inactive | inactive | inactive |  |  |  | 
8 | COc1cc(C=O)ccc1OC(=O)C(C)C | inactive | inactive | inactive | inactive |  |  |  | 
9 | c1cc2ccc3ccc4ccc5cccc6c(c1)c2c3c4c56 |  |  |  |  | 3.35% [at 4.07 µM] (inactive) | 0.28% [at 4.07 µM] (inactive) | 9.19% [at 3.98 µM] (inactive) | 0.324% [at 4.07 µM] (inactive)
10 | COc1cc(/C=C/C(N)=O)cc(OC)c1OC | inactive | inactive | inactive | inactive |  |  |  | 
11 | CN(C)Cc1cc(CN(C)C)c(O)c(CN(C)C)c1 | inactive | inactive | inactive | inactive |  |  |  | 
12 | COc1ccc(C(=O)c2ccccc2)c(O)c1 | inactive | inactive | inactive | inactive |  |  |  | 
13 | O=S(=O)(O)CC(O)CCl (stereo not given) | inactive | inactive | inactive | inactive |  |  |  | 
14 | Cc1ccc(C=O)cc1 | inactive | inactive | inactive | inactive |  |  |  | 
15 | O=C1CCCCC1 | inactive | inactive | inactive | inactive |  |  |  | 
16 | C1CN(SSN2CCOCC2)CCO1 | inactive | inactive | inactive | inactive |  |  |  | 
17 | COc1cc(/C=C/C(=O)CC(=O)/C=C/c2ccc(O)c(OC)c2)ccc1O | inactive | inactive | inactive | inactive |  |  |  | 
18 | O[C@@H](COc1cccc2ncccc12)CN1CCN(C2c3ccccc3[C@@H]3[C@H](c4ccccc42)C3(F)F)CC1 (stereo not given in full) | inactive | inactive | inactive | inactive |  |  |  | 
19 | CCOC(=O)NNc1nncc2ccccc12 | inactive | inactive | inactive | inactive |  |  |  | 
20 | Cc1[nH]nc2c1N=C(c1ccccc1Cl)c1cc([N+](=O)[O-])ccc1N2 | inactive | inactive | inactive | inactive |  |  |  | 

Row | Structure (SMILES) | Potency [1] | Potency [2] | Potency [3] | Potency [4] | activity, negative = inhibition [1] | activity change, negative = inhibition [2] | activity change, negative = inhibition [3] | activity change, negative = inhibition [4]
21 | Nc1ccn([C@H]2CS[C@@H](CO)O2)c(=O)n1 | inactive | inactive | inactive | inactive |  |  |  | 
22 | O=S(=O)(O)c1cc(Cl)c(Cl)cc1Cl | inactive | inactive | inactive | inactive |  |  |  | 
23 | Cc1c(Cn2ccnc2)c2ccccc2n1CCC(=O)O | inactive | inactive | inactive | inactive |  |  |  | 
24 | O=C(O)C(Cc1cc(I)c(O)c(I)c1)c1ccccc1 (stereo not given) | inactive | inactive | inactive | inactive |  |  |  | 
25 | CO[C@H]1O[C@H](CO)[C@@H](O)[C@H](O)[C@H]1O | inactive | inactive | inactive | inactive |  |  |  | 
26 | COCCOCCOC | inactive | inactive | inactive | inactive |  |  |  | 
27 | C=C(C)C1CC=C(C)CC1 (stereo not given) | inactive | inactive | inactive | inactive |  |  |  | 
28 | Oc1cc(O)c(Cl)cc1Cl | inactive | inactive | inactive | inactive |  |  |  | 
29 | NC(=O)C1(N2CCCCC2)CCN(CCCC(=O)c2ccc(F)cc2)CC1 | inactive | inactive | inactive | inactive |  |  |  | 
30 | COC(=O)CCCCC(=O)OC | inactive | inactive | inactive | inactive |  |  |  | 
31 | CCCCCCCCCCCCCC | inactive | inactive | inactive | inactive |  |  |  | 
32 | CN(C)CCOC(C)(c1ccccc1)c1ccccn1 (stereo not given) | inactive | inactive | inactive | inactive |  |  |  | 
33 | O=C(O)CNCC(=O)O |  |  |  |  | 1.88% [at 10.5 µM] (inactive) | -0.541% [at 10.5 µM] (inactive) | -0.972% [at 10.5 µM] (inactive) | -0.995% [at 10.5 µM] (inactive)
34 | COC(=O)[C@H]1[C@H]2C[C@@H]3c4[nH]c5cc(OC)ccc5c4CCN3C[C@H]2C[C@@H](OC(=O)c2cc(OC)c(OC)c(OC)c2)[C@@H]1OC | inactive | inactive | inactive | inactive |  |  |  | 
35 | CCCCCCCCCC=O | inactive | inactive | inactive | inactive |  |  |  | 
36 | CC(=O)N1CCN(c2ccc(OC[C@H]3CO[C@](Cn4ccnc4)(c4ccc(Cl)cc4Cl)O3)cc2)CC1 | 35.6 µM (active) | inactive | 31.7 µM (active) | inactive |  |  |  | 
37 | C[C@]12CC[C@@H]3c4ccc(O)cc4CC[C@H]3[C@@H]1CC[C@H]2O | inactive | inactive | inactive | inactive |  |  |  | 
38 | Nc1ccc(S(=O)(=O)Nc2cnc3ccccc3n2)cc1 | inactive | inactive | inactive | inactive |  |  |  | 
39 | O=C(O)C1CCC(C(=O)O)CC1 (stereo not given) | inactive | inactive | inactive | inactive |  |  |  | 
40 | Nc1nnnn1-c1ccccc1 | inactive | inactive | inactive | inactive |  |  |  | 

Row | Structure (SMILES) | Potency [1] | Potency [2] | Potency [3] | Potency [4] | activity, negative = inhibition [1] | activity change, negative = inhibition [2] | activity change, negative = inhibition [3] | activity change, negative = inhibition [4]
41 | CC1=NN(c2ccccc2)C(=O)C1 | inactive | 35.8 µM (active) and inactive | 5.06 µM (active) and inactive | inactive |  |  |  | 
42 | NS(=O)(=O)c1ccc(Cl)c(S(N)(=O)=O)c1 | inactive | inactive | inactive | inactive |  |  |  | 
43 | CCCCCCCCCC/C=C/C#N | inactive | inactive | inactive | inactive |  |  |  | 
44 | OC(CCl)CCl | inactive | inactive | inactive | inactive |  |  |  | 
45 | Clc1ccc2c(Cl)ccnc2c1 | inactive | inactive | inactive | inactive |  |  |  | 
46 | CC(C)CCCCCCCOC(=O)c1ccc(C(=O)OCCCCCCCC(C)C)c(C(=O)OCCCCCCCC(C)C)c1 | inactive | inactive | inactive | inactive |  |  |  | 
47 | COCC(C)O (stereo not given) | inactive | inactive | inactive | inactive |  |  |  | 
48 | C=CC(C)(C)O | inactive | inactive | inactive | inactive |  |  |  | 
49 | COC(C)(C)OC | inactive | inactive | inactive | inactive |  |  |  | 
50 | COc1ccc2c(c1)c(CC(=O)OC/C=C(\C)CC/C=C(\C)CCC=C(C)C)c(C)n2C(=O)c1ccc(Cl)cc1 | inactive | inactive | inactive | inactive |  |  |  | 
51 | CCC1CO1 (stereo not given) | inactive | inactive | inactive | inactive |  |  |  | 
52 | CCCCCCCCC=O | inactive | inactive | inactive | inactive |  |  |  | 
53 | C#C[C@]1(O)CC[C@H]2[C@@H]3[C@H](C)CC4=C(CCC(=O)C4)[C@H]3CC[C@@]21C | inactive | inactive | inactive | inactive |  |  |  | 
54 | C=CC(C)CCCC(C)(C)O (stereo not given) | inactive and 28.3 µM (active) | inactive and 25.2 µM (active) | inactive and 22.4 µM (active) | inactive |  |  |  | 
55 | CCC(N)(CO)CO | inactive | inactive | inactive | inactive |  |  |  | 
56 | Cc1cc2nc(N)sc2cc1C | inactive | inactive | inactive | inactive |  |  |  | 
57 | CC(C)=CCC/C(C)=C/CC/C(C)=C/C(=O)OCC(=O)[C@@]1(O)CC[C@H]2[C@@H]3CCC4=CC(=O)C=C[C@]4(C)[C@H]3[C@@H](O)C[C@@]21C | inactive | inactive | inactive | inactive |  |  |  | 
58 | CCCCCC/C=C/C=O | inactive | inactive | inactive | inactive |  |  |  | 
59 | O=c1[nH]cnc2[nH]ncc12 | inactive | inactive | inactive | inactive |  |  |  | 
60 | Nc1ccc(S(=O)(=O)NCc2ccccc2)cc1 | inactive | inactive | inactive | inactive |  |  |  | 

From PubChem BioAssay (Tox21)
